High-throughput results from PubChem BioAssay.
This is a sample that favours compounds with a hit; in the whole collection about 6.1% have one here.
D1 potentiator: potentiators of human D1 dopamine receptor | P21728 | HEK293 TREx D1 cells, calcium flux, dopamine EC20 potentiation | potentiation, % at 10 µM | 0.036% of 360,000 active; in the data active means potentiation above about 30%; further: 0% is about no effect
Target sequence (P21728 whole entry, looked up): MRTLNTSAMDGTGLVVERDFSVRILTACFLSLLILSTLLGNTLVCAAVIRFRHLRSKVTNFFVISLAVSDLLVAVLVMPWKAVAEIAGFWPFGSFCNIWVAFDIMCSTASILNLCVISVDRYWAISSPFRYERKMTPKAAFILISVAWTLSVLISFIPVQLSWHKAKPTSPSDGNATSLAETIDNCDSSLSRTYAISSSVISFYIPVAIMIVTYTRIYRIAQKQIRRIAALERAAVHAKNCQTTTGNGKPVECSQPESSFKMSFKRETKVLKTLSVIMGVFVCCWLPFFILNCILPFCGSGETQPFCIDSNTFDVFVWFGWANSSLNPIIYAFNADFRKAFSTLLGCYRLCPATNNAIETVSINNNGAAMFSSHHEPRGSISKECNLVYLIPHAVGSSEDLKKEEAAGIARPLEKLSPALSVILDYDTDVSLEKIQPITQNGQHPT
D3 ag: activates the human D3 dopamine receptor; P35462; D3R DiscoveRx beta-arrestin cells, luminescence, 90 min; max activation, %; 0.58% of 410,000 active; AID 652048; in the data active means max activation above about 30%; further: 0% is about no effect
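Agonist-mode cell screen: cells plated at 1500/well and incubated overnight at 37 °C, then exposed to library compounds for 90 min at 37 °C. Detection reagent was added for 30–60 min at room temperature, and luminescence was read.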
D1 agonist: human D1 receptor agonism; activation, % at 2 µM; 1% of 360,000 active; HEK293 T-REx D1 cells, calcium flux, agonist mode; P21728; AID 504660; in the data active means activation above about 30%; further: 0% is about no effect
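Inducible HEK293 T-REx D1 cells, force-coupled to calcium signalling, were plated at 4000 cells/well with tetracycline and held overnight at 30 C. After no-wash calcium dye loading, compound-evoked calcium rise over 180 s flagged agonists.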
DRD3 antagonist: blocks the human D3 dopamine receptor. P35462. D3R cells, DiscoveRx beta-arrestin luminescence, antagonist mode; stronger effect = lower value. max response, negative = inhibition, %. 2.5% of 360,000 active. AID 652054; in the data active means max response below about -50%; inconclusive means no clear call, values can overlap the other calls; further: on the % scale 0 is the no-effect control and ±100 the full control effect
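Cells plated overnight at 1500 cells/well, then exposed to library compounds with dopamine controls for 90 minutes at 37 degrees C. DiscoveRx reagent added for 30–60 minutes at room temperature; luminescence read, quantitative HTS format.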
D1 antag: antagonists of human D1 dopamine receptor | HEK293 TREx D1 cells, calcium flux, dopamine EC80; stronger effect = lower value | AID 504652 | P21728 | activity change, negative = inhibition, % at 10 µM | 3.2% of 360,000 active; in the data active means activity change below about -30%; further: on the % scale 0 is the no-effect control and ±100 the full control effect
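Kinetic fluorescence of a calcium dye serves as the read-out. D1-expressing Hek293 Trex cells, induced overnight at 30 C, are exposed to compound for 180 s before an EC80 dopamine addition, then read 180 s further.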
Starred values were filed as active, the others as inactive; ? = inconclusive; / = not tested or not shown.

SMILES	D1 potentiator	D3 ag	D1 agonist	DRD3 antagonist	D1 antag
Cc1ccc2c(c1)C1CN(C)CCC1N2C(=S)Nc1cccnc1 (stereo not given)	-8.6	-0.2	0.2	-6.0	/
NC(=O)c1ccsc1NC(=O)COC(=O)Cc1ccccc1	-5.9	2.2	17.0	20.8	-32.4*
Cc1ccc2nc(N3CCC(C(=O)N4CCC5(CC4)OCCO5)CC3)sc2c1	-3.0	5.0	0.0	-51.0*	1.2
CC(C)(C)P(=O)(N1CCOCC1)N1CCOCC1	-0.1	13.8	2.7	0.9	-4.5
CC(C)N1CCOC(c2ccc(O)c(O)c2)C1 (stereo not given)	/	95.5*	/	18.7	/
Cc1cc(C)cc(N2C(=O)NC(=O)/C(=C\c3cccn3-c3ccc(Cl)cc3)C2=O)c1	-2.1	-3.0	6.3	-71.6*	-6.6
Cc1ccc(S(=O)(=O)NCC2CCC(C(=O)N3CCC4(CC3)OCCO4)CC2)cc1 (stereo not given)	-13.1	0.6	4.5	?	-55.2*
CCN(CC)C(=O)/C(Cl)=C(\C)OP(=O)(OC)OC	/	-13.2	/	/	/
CC(C)C[C@H](CN)CC(=O)O	/	2.5	/	/	/
Cn1c2ccccc2c2cnn(CC(=O)N3CCC4(CC3)OCCO4)c(=O)c21	-1.1	/	-0.1	/	-31.5*
O=C(OCCN1CCCCC1)C(O)(c1ccccc1)c1ccccc1	/	-9.3	/	/	/
C[C@]12C[C@H]3S[C@H]3C[C@@H]1CC[C@@H]1[C@@H]2CC[C@]2(C)[C@@H](O)CC[C@@H]12	/	0.6	/	/	/
FC(F)(F)c1ccc(CNCCc2ccc3c(c2)OCO3)cc1	-2.1	-3.2	34.7*	-6.8	3.9
CC1C2Cc3ccc(O)cc3[C@]1(C)CCN2CCc1ccccc1 (stereo not given in full)	/	-93.1	/	-93.1*	/
Cc1ccc(N2C(=O)/C(=C/N3CCN(C(=O)c4ccco4)CC3)C(=O)NC2=S)cc1C	-6.5	9.9	0.5	4.4	-34.5*
COc1ccc2nc(-c3ccc(CN4CCC(n5c(=O)[nH]c6ccccc65)CC4)cc3)c(-c3ccccc3)nc2c1	/	-14.2	/	-52.8*	/
O=c1[nH]c2ccccc2n1C1CCN(Cc2ccc(-c3nc4ccccc4nc3-c3ccccc3)cc2)CC1	/	-16.0	/	-92.3*	/
CC(C)[C@H]1C(=O)N2CCC[C@H]2[C@]2(O)O[C@](NC(=O)[C@@H]3C[C@@H]4c5cccc6[nH]cc(c56)C[C@H]4N(C)C3)(C(C)C)C(=O)N12	/	5.2	/	/	/
COc1ccc(CNCCc2ccc3c(c2)OCO3)cc1Br	-4.0	1.0	77.9*	-27.0	-17.9
Nc1cc(N2CCNCC2)ccc1[N+](=O)[O-]	-6.5	-7.8	1.1	-16.6	2.8
O[C@H]1[C@H]2[C@H](O)CCCN2C[C@H]1O	/	-14.6	/	/	/
Cc1ccc(Cn2cccc(C(=O)Nc3ccc(C)c(Cl)c3)c2=O)cc1	2.6	-5.8	8.1	/	/
CC(=O)[C@@]1(O)CC[C@H]2[C@@H]3CCC4=CC(=O)CC[C@]4(C)C3(F)[C@@H](O)C[C@@]21C (stereo not given in full)	/	4.0	/	/	/
CNCCc1ccc(O)c(O)c1	/	115.8*	/	14.7	/
Cc1ccc2c(c1)C1CN(C)CCC1N2C(=O)Nc1cccc(Cl)c1 (stereo not given)	-13.2	-55.6	25.9	-24.3	-95.5*
SMILES	D1 potentiator	D3 ag	D1 agonist	DRD3 antagonist	D1 antag
O=C(C[C@@H]1NCCC[C@H]1O)Cn1cnc2cc(Br)c(Cl)cc2c1=O	/	-8.3	/	/	/
CC(=O)Nc1cc(C(=O)N2CCC3(CC2)OCCO3)ccc1S(=O)(=O)c1ccc(C)cc1	-1.0	5.0	-1.7	5.5	-20.8
O=[N+]([O-])c1ccc(CN2CC=C(c3ccccc3)CC2)cc1	-6.2	-16.4	0.0	-54.8*	-6.4
Cc1cccc(CN2CC=C(c3noc(CCC(=O)Nc4ccc(C)c(F)c4)n3)CC2)c1	-2.0	-19.0	10.9	/	-13.0
O=C1Nc2ccc(Cl)cc2C(c2ccccc2Cl)=NC1O (stereo not given)	/	2.8	/	/	/
CCCN(CCC)C1CCc2ccc(O)cc2C1 (stereo not given)	-5.1	121.6*	-1.5	/	-61.2*
CC(C)CCC(=O)O[C@H]1CC[C@H]2[C@@H]3CCC4=CC(=O)CC[C@]4(C)[C@H]3CC[C@]12C	/	9.3	/	/	/
O=c1[nH]c2ccccc2n1C1CCN(Cc2ccc(-c3nc4ccc(F)cc4nc3-c3ccccc3)cc2)CC1	/	-18.7	/	-95.9*	/
O=C1OC2(c3cc(Br)c(O)cc3Oc3c2cc(Br)c(O)[c]3[Hg])c2ccccc21 (stereo not given)	/	2.8	/	/	/
CCN1CCN(Cc2ccc(OC(F)(F)F)cc2)CC1	2.7	-13.3	5.0	-18.3	-33.6*
O=CC(Cl)P(=O)(N1CCOCC1)N1CCOCC1 (stereo not given)	-5.7	8.2	0.7	21.0	-36.1*
CCC/C=C/C=C/C(=O)O[C@H]1/C(=C/C(=O)OC)C[C@H]2C[C@H]([C@@H](C)O)OC(=O)C[C@H](O)C[C@@H]3C[C@H](OC(C)=O)C(C)(C)[C@](O)(C[C@@H]4C/C(=C/C(=O)OC)C[C@H](/C=C/C(C)(C)[C@]1(O)O2)O4)O3	/	-27.8	/	/	/
CCN(CC)C(=O)c1ccc(NC(=O)CCn2nc(-c3ccc(C)cc3)c3ccccc3c2=O)cc1	-6.8	3.7	0.9	/	-13.3
CC(C)C[C@H]1C(=O)N2CCCC2[C@]2(O)O[C@](NC(=O)[C@@H]3C=C4c5cccc6[nH]cc(c56)CC4N(C)C3)(C(C)C)C(=O)N12 (stereo not given in full)	-1.5	13.7	8.3	?	-25.9
CC[N+](C)(CC)CCOC(=O)C(O)(c1ccccc1)c1ccccc1	/	0.6	/	/	/
CCc1ccc(-n2nc(C)c3c2NC(=O)CSC3c2ccccc2C)cc1 (stereo not given)	-2.1	-13.3	0.1	/	14.7
CCOP(=O)(OCC)C(NC(=O)c1ccccc1)C(Cl)(Cl)Cl (stereo not given)	-3.9	6.2	2.7	-11.9	-8.3
Cc1ccc(-n2nc(C)c3c2NC(=O)CSC3c2ccc(O)cc2)cc1Cl (stereo not given)	0.3	-6.2	-0.7	/	1.2
Cc1ccc(S(=O)(=O)Nc2cc(C(=O)N3CCC4(CC3)OCCO4)ccc2N2CCCCC2)cc1	-7.0	-7.1	2.5	-54.4*	0.7
CCCCCCOc1ccc(CN2CCN(CC)CC2)cc1	-2.9	-20.5	21.3	?	-4.2
CCc1ccc(-n2nc(C)c3c2NC(=O)CSC3c2ccc(C(=O)OC)cc2)cc1 (stereo not given)	1.1	-16.6	9.4	/	-42.8*
Cn1c(=O)n(C)c2cc(CNCCc3ccccc3F)ccc21	-0.1	-17.8	2.8	/	-2.5
O=C(NCC1=C(c2cccc3ccccc23)C[C@@H]2CC[C@H]1N2Cc1ccco1)c1ccncc1	/	-13.7	/	-8.9	/
Cc1ccc(CC(=O)N2CCN(Cc3ccccc3)CC2)cc1	0.7	2.8	0.2	-3.0	-2.1
CC(C)[C@@]1(NC(=O)[C@@H]2C[C@@H]3c4cccc5[nH]cc(c45)C[C@H]3N(C)C2)O[C@@]2(O)[C@@H]3CCCN3C(=O)[C@H](Cc3ccccc3)N2C1=O	-6.2	-59.3	28.7	-96.1*	-67.8*
